High-throughput results (PubChem)
An excerpt weighted towards active compounds, which were near 2.4% of everything screened.
D2 PAM-1: D2 dopamine receptor (human) potentiation; P14416; HEK293 T-REx D2, calcium flux, EC20 dopamine potentiation; potentiation, % at 10 µM; 340,000 tested, 0.34% active;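 active means potentiation over 3 SD above the plate norm, cut at about 30% in these data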; further: 0% is about no effect
Target sequence (P14416 whole entry, looked up): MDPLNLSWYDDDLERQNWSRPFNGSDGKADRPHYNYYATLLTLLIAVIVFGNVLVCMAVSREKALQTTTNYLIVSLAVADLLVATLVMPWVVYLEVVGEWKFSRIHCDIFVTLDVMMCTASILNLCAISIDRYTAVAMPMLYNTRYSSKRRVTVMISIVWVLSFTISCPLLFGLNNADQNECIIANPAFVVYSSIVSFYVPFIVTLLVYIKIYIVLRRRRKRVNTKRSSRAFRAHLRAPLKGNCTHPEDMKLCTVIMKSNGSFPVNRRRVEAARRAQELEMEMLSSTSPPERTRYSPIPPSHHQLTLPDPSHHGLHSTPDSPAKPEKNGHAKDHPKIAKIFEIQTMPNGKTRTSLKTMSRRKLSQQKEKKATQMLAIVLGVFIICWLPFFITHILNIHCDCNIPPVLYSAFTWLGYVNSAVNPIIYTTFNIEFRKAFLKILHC
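Tetracycline-induced Hek293 Trex D2 cells, force-coupled to calcium, loaded with no-wash calcium dye. Compound added with 180 s kinetic read for agonism, then EC20 dopamine and a further 180 s read for potentiation.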
D2 PAM-2: potentiates the human D2 dopamine receptor allosterically; P14416; DiscoveRx D2 beta-arrestin cells, luminescence, 90 min; 100% = 57 uM dopamine signal; potentiation, % (concentration not given with the values); 360,000 tested, 0.23% active; in the data active means potentiation above about 50%
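D2 cells co-treated with compound plus 50 nM dopamine (EC20) for 90 min at 37 deg C to detect potentiation. Beta-arrestin recruitment was read as enzyme-fragment luminescence after 1 h at ambient temperature. Full response was set by 57 uM dopamine.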
D2 antag: antagonists of human D2 dopamine receptor. 340,000 tested, 2% active. HEK293 TREx D2 cells, calcium flux, dopamine EC80. P14416. inhibition, % at 10 µM; in the data active means inhibition above about 30%; inactive means below that, where a call was filed; further: 0% is about no effect
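Calcium flux kinetic readout in an inducible HEK293 TREx D2 line plated overnight at 30 C. After 180 s compound exposure, an EC80 dopamine challenge follows with another 180 s kinetic read to detect antagonism.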
D2 ag-1: human D2 receptor agonism in beta-arrestin assay; P14416; 360,000 tested, 0.084% active; DiscoveRx PathHunter D2 beta-arrestin, luminescence, 90 min; 100% = 57 uM dopamine signal; activation, % (test concentration not listed); AID 624465; in the data active means activation above about 40%
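DiscoveRx PathHunter D2 beta-arrestin cells (2,100/well) attached overnight, then compound-stimulated 90 min at 37 C in HBSS/10 mM HEPES/0.1% Tween-20 buffer; beta-galactosidase complementation read by luminescence after 1 h at ambient temperature. Dopamine 57 uM final (EC100) as control.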
D2 ag-2: agonists of human D2 dopamine receptor. P14416. HEK293 T-REx D2 cells, calcium flux agonist mode. activation, % at 2 µM. 340,000 tested, 0.53% active. AID 485358;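 active means activation over 3 SD above normal in the single-dose calcium agonist read, cut at about 30% in these data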; further: 0% is about no effect
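In this primary screen, compounds producing a positive calcium signal within 180 s of addition to tetracycline-induced, force-coupled HEK293 Trex D2 cells are flagged; cells are dye-loaded with a no-wash calcium kit beforehand.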
* = called active by the depositor; ? = inconclusive; . = no result shown.

SMILES	D2 PAM-1	D2 PAM-2	D2 antag	D2 ag-1	D2 ag-2
CC(=O)c1cccc(NC(=O)C2CCCN(c3nnc(-n4cccc4)s3)C2)c1 (configuration not stated)	-12	.	.	.	.
COc1ccc(-c2[nH]c(-c3ccc(O)cc3)nc2-c2ccccc2)cc1	20	.	.	.	.
Cc1ccccc1NC(=O)c1c(O)c2cccc3c2n(c1=O)CCC3	-20	.	47*	.	0
N#C/C(=C\c1ccc(-c2ccccc2[N+](=O)[O-])o1)C(=O)Nc1nc(-c2cccs2)cs1	16	-38	32*	-9	0
CCN(CC)C(=O)C1=C(C)Nc2nc3ccccc3n2C1c1ccc(Br)cc1 (configuration not stated)	20	.	.	.	.
Cc1ccc(S(=O)(=O)NCCc2nnc(SCc3cccnc3)n2C)cc1	33*	-6	11	-1	0
Nc1ccc(C(=O)N/N=C\C=C\c2cccc([N+](=O)[O-])c2)cc1	-4	-4	48*	-2	3
CCc1ccc(C(=O)N/N=C/c2ccc(Cl)cc2Cl)nc1	-18	.	73*	.	1
CCCN(Cc1nnc(-c2cccs2)o1)C(=O)CN1C(=O)NC2(CCC(C)CC2)C1=O (configuration not stated)	13	0	2	-4	0
O=[N+]([O-])c1nn(-c2ccc3c(c2)OCCO3)n(O)c1=NCCC1=CCCCC1	3	147*	6	?	1
CSc1ccc(-c2nc3cccc(C)n3c2Nc2ccc3c(c2)OCO3)cc1	17	.	.	.	0
CCSc1ncc(Cl)c(C(=O)N(Cc2ccccc2Cl)C2CCS(=O)(=O)C2)n1 (configuration not stated)	7	.	.	.	0
Cc1ccc2nc(SCC(=O)N3c4ccccc4CC3C)c(C)cc2c1 (configuration not stated)	32*	-26	3	-4	1
COc1ccccc1CNC(=O)c1cnc2sc(N3CCCCC3)nn2c1=O	10	.	.	.	0
O=[N+]([O-])c1nn(-c2ccc3c(c2)OCCO3)n(O)c1=Nc1ccc(Cl)cc1	-8	51*	1	6	1
CCCOc1ccc(C2C(=O)N(C3CCCCCC3)CC(=O)N2C(C)C)cc1OC (configuration not stated)	7	.	.	.	.
Cc1cccc(CC2C(=O)Nc3ccccc32)c1 (configuration not stated)	12	.	.	.	0
COc1ccccc1C1CCN(c2cc(O)ccc2[N+](=O)[O-])CC1	-1	-11	34*	-5	3
COc1ccccc1/C=C/C(=O)NCCC1=CCCCC1	-24	-15	35*	-5	-1
CCCCN(C(=O)c1c(CC)noc1C)c1c(N)n(CC(C)C)c(=O)[nH]c1=O	-8	15	2	2	0
O=C(COC(=O)c1ccc([N+](=O)[O-])o1)NC1CCCC1	.	14	.	8	.
CC(C)CCOP(=O)(c1ccc(N(C)C)cc1)C(O)c1ccc(Cl)cc1Cl (configuration not stated)	-2	-7	2	40*	1
O=C(/C=C/c1ccc2c(c1)OCO2)NCCSCc1c(Cl)cccc1Cl	7	1	34*	1	-2
COC(=O)c1sc(=S)n(-c2ccccc2OC)c1N	31*	-2	0	-1	0
N#Cc1ccccc1NC(=O)COC(=O)COc1ccccc1[N+](=O)[O-]	4	-1	-17	0	0
SMILES	D2 PAM-1	D2 PAM-2	D2 antag	D2 ag-1	D2 ag-2
CC(C)Sc1nnc(-c2ccc(S(=O)(=O)N3CCOCC3)cc2)n1C	-2	2	35*	-4	0
CCCOc1ccc(NC(=O)c2c(-c3ccccc3)noc2C)cc1	-7	1	1	-6	0
CCOc1ccc(OCCSc2ccc(S(=O)(=O)N3CCN(C)CC3)cn2)cc1	-1	1	30*	-2	1
CCc1nn(CC(=O)NCCCN2CCc3ccccc3C2)c(=O)c2cc3sccc3n12	-29	-8	79*	-6	-1
COc1cccc(-c2nc(SCC(=O)NCC3CCCO3)c(-c3ccc(Cl)cc3)[nH]2)c1 (configuration not stated)	-22	.	.	.	3
Cc1cc(F)ccc1-n1nnc(C(N)=O)c1C	1	.	.	.	0
Cc1ccccc1C(=O)NC1CC2CCC(C1)N2Cc1ccccc1 (configuration not stated)	-24	-1	72*	-5	0
CC(=O)Nc1cc2c(cc1C(=O)c1ccc(C)cc1)OCCO2	-6	-2	34*	-3	1
